Inconclusive results are not listed. Values without a mark were called inactive. Calls follow the shape of the dose curve; as a rule, active = well fitted inhibition curve with a large enough effect in the repeat runs; inconclusive = weak or mixed curves, or effect the other way; inactive = no such curve, though single readings can be large or run the other way.
Each compound was assayed against Nuclear receptor ROR-gamma (Homo sapiens) (UniProt P51449) (assay: qHTS assay to identify small molecule antagonists of the retinoid-related orphan receptor gamma (ROR-gamma) signaling pathway (AID 1159521; also: top concentration of the series differs between compounds; nearly all actives have a fitted effect of over 50% in size)). Conditions: Tet-on RORgamma CHO cells, RORE-luciferase, 16 h; series mostly up to 92.4 µM; activity change, negative = inhibition: at the top concentration.
From the text: U.S. Tox21 Program National Center for Advancing Translational Sciences [NCATS] NIH Chemical Genomics Center [NCGC] U.S. Environmental Protection Agency [EPA] National Institutes of Environmental Health Sciences [NIEHS] National Toxicology Program [NTP] U.S. Food and Drug Administration [FDA] Tox21 Assay Overview: Nuclear steroid hormone receptors are involved in many biological processes including inflammatory responses, cell proliferation, and apoptosis. Environmental factors or compounds disrupting these nuclear receptor pathways and gene expression may promote susceptibility to immunotoxicants and autoimmune diseases. One important group of these expression factors are the retinoid-related orphan receptors. To assess compounds that may interfere with the retinoid-related orphan receptor gamma (ROR-gamma) transcription factor, a cell-based luciferase assay was used. The CHO cell-based assay utilizes a TET-inducible ROR expression factor and ROR response element-LUC reporter gene. Reporter gene activity was induced using Doxycycline Hyclate and measured after 16 hr incubation. Tet-on ROR gamma CHO cells were used to screen against the Tox21 10K compound library for ROR gamma antagonists by quantification of decreased reporter gene activity in terms of decreased luminescence.
Tox21 Assay Protocol Summary: Tet-on ROR gamma CHO cells were dispensed at 1,000 cells in 4 uL of culture medium per well into white wall/solid bottom 1536-well plates using a Multidrop Combi (Thermo Scientific, Waltham, MA) dispenser. Following incubation at 37 C and 5% CO2 for 4 hr, 23 nL of compounds dissolved in DMSO, positive controls or DMSO only were transferred by a Pintool station (Kalypsys, San Diego, CA) and after 2 hr incubation at 37 C, one ul of 1 uM (final concentration) of Doxycycline Hyclate was added to all the wells by using a Flying Reagent Dispenser (FRD) (Aurora Discovery, San Diego, CA). After 16 hr incubation at 37 C and 5% CO2, 5 uL of ONE-Glo reagent (Promega Corporation, Madison, WI) was added to each assay plate using FRD. After 30 min incubation at room temperature, luminescence was quantified on a ViewLux plate reader (Perkin Elmer, Waltham, MA).
% is scaled to controls: 0 for no effect and ±100 for the full control effect.

Compared with `CC1CCC(C(C)(C)S)C(=O)C1` (stereo not given), `CC1(N)CCC(C(C)(C)N)CC1` (stereo not given) is higher in “activity change, negative = inhibition” value: -10.2% for the first, 4.24% for the second.

Going from `CCCCCCCCCCCCCC(=O)OC` to `CCCCCCCCCCCCOC(C)=O`, the “activity change, negative = inhibition” value falls from 33.8% to -7.97%.

Going from `CC(=O)OC(C(=O)c1ccccc1)c1ccccc1` (stereo not given) to `CC(=O)OCCCc1ccccc1`, the “activity change, negative = inhibition” value rises from -6.23% to 19.1%.

Compared with `C=C(C)C(=O)OC1CC(C)CC(C)(C)C1` (stereo not given), `C/C=C(\C)C(=O)OCC/C=C\CC` is higher in “activity change, negative = inhibition” value: 0.93% for the first, 26.9% for the second.

Compared with `CCOC(=O)CC#N`, `CCCCC(C)C(=O)O` (stereo not given) is higher in “activity change, negative = inhibition” value: -15.8% for the first, -1.97% for the second.

Going from `CCCCC[Si](OCC)(OCC)OCC` to `CCCCCCCC[Si](OCC)(OCC)OCC`, the “activity change, negative = inhibition” value falls from 9.91% to -13.3%.

Compared with `COC(OC)C(C)c1ccccc1` (stereo not given), `Cc1ccccc1C` is lower in “activity change, negative = inhibition” value: 20.2% for the first, 17.2% for the second.

First: CC(=O)Nc1ccc(C)cc1
Second: CC(C)(C)c1ccc(C=O)cc1
The “activity change, negative = inhibition” value of the first is higher: 2.58% for the first, -9.98% for the second.

First: CCCC(C)CC (stereo not given)
Second: CC(C)CCCC(C)CC=O (stereo not given)
The “activity change, negative = inhibition” value of the first is lower: 9.14% for the first, 9.15% for the second.

Going from `CCCCCCCCCOCC1CO1` (stereo not given) to `CCCCCC1CCCC(=O)O1` (stereo not given), the “activity change, negative = inhibition” value falls from 32.5% to 5.94%.

Compared with `CNC(=O)NC`, `CCCCOC(=O)C(=O)OCCCC` is higher in “activity change, negative = inhibition” value: -28.6% for the first, 10.4% for the second.

Compared with `C=COCCOCCOC=C`, `N#CCCOCCOCCC#N` is lower in “activity change, negative = inhibition” value: 3.33% for the first, 2.68% for the second.

First: C=CCOc1c(Br)cc(Br)cc1Br
Second: FC(F)(F)c1ccc(Cl)cc1Cl
The “activity change, negative = inhibition” value of the first is higher: 3.48% for the first, -2.47% for the second.

With `CCCCOC(=O)[C@@H](C)Oc1ccc(Oc2ccc(C(F)(F)F)cn2)cc1` the “activity change, negative = inhibition” value was 1.97%.

Compared with `O=C(CN1CCN(Cc2ccc3c(c2)OCO3)CC1)N1c2ccccc2Sc2ccccc21`, `O=C(Oc1ccccc1C(=O)O)c1ccccc1O` is higher in “activity change, negative = inhibition” value: -19% [at 42.5 µM] for the first, 2.96% [at 42.5 µM] for the second.

Going from `O=C(COCCOCCOCC(=O)Nc1c(I)cc(I)c(C(=O)O)c1I)Nc1c(I)cc(I)c(C(=O)O)c1I` to `O=C(O)CCNC(=O)c1ccccc1`, the “activity change, negative = inhibition” value falls from 23.5% [at 42.5 µM] to -1.09% [at 42.5 µM].

Going from `O=C1CC[C@H](C(=O)N2CCCCC2)N1` to `CC(=O)OCC(=O)[C@@]1(O)[C@H](OC(C)=O)C[C@H]2[C@@H]3CCC4=CC(=O)C=C[C@]4(C)[C@@]3(F)[C@@H](O)C[C@@]21C`, the “activity change, negative = inhibition” value rises from 0.912% [at 42.5 µM] to 14.1% [at 42.5 µM].

Compared with `C=CCOc1c(Br)cc(C(C)(C)c2cc(Br)c(OCC=C)c(Br)c2)cc1Br`, `COc1ccc(NS(=O)(=O)c2ccc(N)cc2)nn1` is higher in “activity change, negative = inhibition” value: 6.71% [at 42.5 µM] for the first, 7.42% [at 42.5 µM] for the second.

Going from `NC(=O)NC(=O)Cc1ccccc1` to `Nc1ccc(S(=O)(=O)NC(=O)c2ccccc2)cc1`, the “activity change, negative = inhibition” value rises from 15.7% [at 42.5 µM] to 40.1% [at 42.5 µM].

Compared with `CC(C)SCc1ccco1`, `Nc1ccc(S(=O)(=O)Nc2ccccn2)cc1` is higher in “activity change, negative = inhibition” value: 0.649% [at 42.5 µM] for the first, 34.5% [at 42.5 µM] for the second.

With `O=CO` the activity change, negative = inhibition was 22.1% [at 8.39 µM].

Source: PubChem BioAssay (Tox21)
